A number with no mark means an inactive call. Inconclusive results are not listed. Activity calls are given as the source filed them. Unless noted, calls follow the shape of the full dose curve.

Assay [1] can be described thus: Nuclear factor erythroid 2-related factor 2/antioxidant responsive element (Nrf2/ARE) small molecule agonists: qHTS cell viability counter screen in human keratinocytes (AID 1919968; active = well fitted curve in the direction sought with a large enough effect in the repeat runs; an effect the other way counts as inactive or inconclusive; also: nearly all actives have a fitted effect of over 55% in size). An outline of the steps: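 CellTiter-Fluor fluorescence, read 1 h after reagent, gave viability in the same wells as the ARE-luciferase assay. KeratinoSens cells (1,500/well) had 23 h compound exposure at 37 C/5% CO2 following 5 h plating.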
A general note: Quantitative high-throughput screening tests each substance at several concentrations.

Assay [2] can be described thus: Nuclear factor erythroid 2-related factor 2/antioxidant responsive element (Nrf2/ARE) small molecule agonists: luciferase reporter gene qHTS assay in human keratinocytes (AID 1919969; also: nearly all actives have a fitted effect of over 35% in size). (In general: In a reporter assay the amount or activity of a reporter protein is the signal.)
In assay [3] the target is Gonadotropin-releasing hormone receptor (Homo sapiens) (UniProt P30968). In words: Human gonadotropin-releasing hormone receptor (GnRHR) small molecule agonists, calcium flux assay in GnRHR-HEK293 cells (AID 1920063). Also: nearly all actives have a fitted effect of over 35% in size. An outline of the steps:
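Agonist mode: compounds at 15 concentrations, in triplicate, went onto calcium dye-loaded GnRHR-HEK293 cells. Intracellular calcium was then followed as 480/540 nm fluorescence at 1 s intervals over 3 min.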
A general note: A change in cytosolic calcium serves as a functional read-out for many receptors and channels.

In assay [4] the target is KiSS-1 receptor (Homo sapiens) (UniProt Q969F8). Nature of the assay: Human kisspeptin (KISS1R) small molecule agonists, calcium flux assay in KISS1R-HEK293 cells (AID 1920064; active = well fitted curve in the direction sought with a large enough effect in the repeat runs; an effect the other way counts as inactive or inconclusive). An outline of the steps:
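Agonist mode: intracellular calcium rise tracked at 1 s intervals over 3 min (480/540 nm) immediately after compound addition to dye-loaded KISS1R-HEK293 stable cells. Each compound tested at 15 concentrations in triplicate.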

The nature of assay [5]: G protein-coupled receptor (GPCR) small molecule agonists, calcium flux assay: HEK293 wild type cell line counter screen (AID 1920065). An outline of the steps: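 Calcium flux counter screen: compound added in agonist mode at 15 concentrations in triplicate to dye-loaded parental HEK293 cells. Fluorescence (480/540) read kinetically for 3 min; ATP served as positive control.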

A short description of assay [6]: p53 small molecule agonists, cell-based qHTS assay with human liver microsomes (AID 1963577).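 Also: p53 response element beta-lactamase reporter cells with liver microsomes plus NADPH.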 The method, boiled down:
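Reporter activation was measured by LiveBLAzer fluorescence intensity in p53RE-bla cells, which had been exposed to compounds for 16 h at 37 C alongside 0.5 mg/mL human liver microsomes and 0.5 mg/mL NADPH (final concentrations).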

A short description of assay [7]: p53 small molecule agonists, cell-based qHTS assay with rat liver microsomes (AID 1963578). An outline of the steps: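 Compound in DMSO added to p53RE-bla cells 5 h post-plating; rat microsomes/NADPH 0.5 mg/mL final; 16 h, 37 C; LiveBLAzer 2 h RT.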
The nature of assay [8]: p53 small molecule agonists, cell-based qHTS assay with human liver microsomes: qHTS cell viability counter screen (AID 1963579). Also: nearly all actives have a fitted effect of over 45% in size. The method, boiled down:
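HLM-supplemented (0.5 mg/mL final) and NADPH-supplemented (0.5 mg/mL final) p53RE-bla cultures, 4,000 cells per well, were dosed with compounds in DMSO for 16 h at 37 C; luminescent ATP detection (CellTiter-Glo, 30 min, room temperature) quantified surviving cells.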

Assay [9] in a line: p53 small molecule agonists, cell-based qHTS assay with rat liver microsomes: qHTS cell viability counter screen (AID 1963580). Also: nearly all actives have a fitted effect of over 45% in size. The method, boiled down:
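Cytotoxicity counter screen: intracellular ATP measured by CellTiter-Glo luminescence in the same wells as the beta-lactamase reporter read, on HCT-116 p53RE-bla cells exposed 16 h at 37 C to compounds with rat liver microsomes and NADPH, each 0.5 mg/mL final.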

The nature of assay [10]: p53 small molecule agonists, cell-based qHTS assay: qHTS cell viability counter screen (AID 1963581). Also: nearly all actives have a fitted effect of over 45% in size. An outline of the steps:
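Counter screen read by CellTiter-Glo luminescence (ATP content, 30 min at room temperature), run in the same wells as the beta-lactamase reporter read. HCT-116 p53RE-bla cells saw compounds for 16 h at 37 C.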

Assay [11] can be described thus: p53 small molecule agonists, cell-based qHTS assay (AID 1963582; active = well fitted activation curve with a large enough effect in the signal ratio in the repeat runs, not every such curve was filed as active; the % refers to the signal ratio). An outline of the steps:
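Read-out is beta-lactamase FRET fluorescence after 2 h at room temperature with LiveBLAzer B/G substrate. p53 response element-bla cells were treated 16 h at 37 C with compounds in DMSO, added 5 h after seeding.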

The target of assay [12] is 5-hydroxytryptamine receptor 2A (Homo sapiens) (UniProt P28223). In words: 5-hydroxytryptamine receptor 2A (HTR2A) small molecule agonists, cell-based qHTS assay (AID 1963587). Also: nearly all actives have a fitted effect of over 30% in size. The method, boiled down:
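CHO cells stably expressing human HTR2A, plated 18 h, loaded with calcium dye 1 h at 37 C. Agonist mode: compounds added and intracellular calcium fluorescence recorded kinetically for 2 min at 1 sec intervals.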

Assay [13] has as its target Muscarinic acetylcholine receptor M1 (Homo sapiens) (UniProt P11229). In words: Cholinergic receptor muscarinic 1 (CHRM1) small molecule agonists, cell-based qHTS assay (AID 1963589). Also: nearly all actives have a fitted effect of over 35% in size. An outline of the steps: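 Agonist-mode calcium-flux screen: compounds at 15 concentrations, three independent runs, were pin-transferred onto dye-loaded human CHRM1-CHO cells. Fluorescence was then recorded kinetically every second over minutes.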

Assay [14] in a line: cAMP Responsive Elements (CRE) small molecule agonists, cell-based qHTS assay (AID 1963590). The method, boiled down:
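Agonist mode: compound added to CRE-bla HEK 293T cells (2,000/well, 18 h after plating) for 3 h at 37 C/5% CO2. Reporter activity detected via FRET beta-lactamase substrate, 2 h room-temperature loading.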

Assay [15] is described as follows: cAMP Responsive Elements (CRE) small molecule antagonists, cell-based qHTS assay (AID 1963591; active = well fitted inhibition curve with a large enough effect in the signal ratio in the repeat runs, not every such curve was filed as active; the % refers to the signal ratio). An outline of the steps:
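Antagonist mode: compounds are added alongside the adenylyl cyclase activator NKH477 (0.25 uM final) to CRE-bla HEK293T cells for 3 h. LiveBLAzer FRET substrate, 2 h at room temperature, reports bla expression.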

For assay [16], the target named is Beta-2 adrenergic receptor (Homo sapiens) (UniProt P07550). Nature of the assay: Adrenergic beta2 receptor (ADRB2) small molecule antagonists, cell-based qHTS assay (AID 1963592). Also: series mostly up to about 92 µM; nearly all actives have a fitted effect of over 50% in size. The method, boiled down: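 Assay format: CHO-ADRB2 cells, 18-20hr seeding at 37C/5% CO2, then compound plus 1nM isoproterenol agonist mix for 0.5hr RT. Homogeneous time-resolved fluorescence cAMP detection after 1hr, expressed as 665/615 nm ratio.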

Assay [17] shares this target. Nature of the assay: Adrenergic beta2 receptor (ADRB2) small molecule agonists, cell-based qHTS assay (AID 1963593).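 Also: CHO cells stably overexpressing human ADRB2.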 An outline of the steps:
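CHO cells stably over-expressing ADRB2 were plated overnight at 37C, then dosed with compounds plus a stimulation mix containing 100uM IBMX and 25uM Ro-20-1724 for 0.5hr at room temperature. cAMP was measured by HTRF competition, 1hr.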

Assay [18] concerns the target D(2) dopamine receptor (Homo sapiens) (UniProt P14416). Nature of the assay: Dopamine D2 receptor (DRD2) small molecule agonists, cell-based qHTS assay (AID 1963594). Also: nearly all actives have a fitted effect of over 35% in size. Also: potency is read from the fitted curve at half-maximal effect. An outline of the steps:
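HEK293 cells stably expressing human DRD2, pre-treated with PDE inhibitor Ro20-1724 (0.1 mM final) and compound 10 min at room temperature, then stimulated with NKH477 (200nM […]) for 30 min. cAMP read by HTRF (665/620 nm).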

Assay [19] has the same target. In words: Dopamine D2 receptor (DRD2) small molecule antagonists, cell-based qHTS assay (AID 1963595; active = well fitted inhibition curve with a large enough effect in the signal ratio in the repeat runs, with a control signal flat; the % refers to the signal ratio). An outline of the steps:
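Cells were plated and grown for 24 h at 37 °C. Ro20-1724 (0.1 mM final) went in first, then compound for 10 min. NKH477 (200 nM) with quinpirole (12 nM) followed for 30 min at RT, then HTRF detection reagents for 1 h.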

In assay [20] the target is Muscarinic acetylcholine receptor M1 (Homo sapiens) (UniProt P11229). In words: Cholinergic receptor muscarinic 1 (CHRM1) small molecule antagonists, cell-based qHTS assay (AID 1963588). Also: nearly all actives have a fitted effect of over 40% in size. An outline of the steps: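 Compounds were tested at 15 concentrations in three independent runs. Dye-loaded CHRM1-CHO cells were exposed 5 min at room temperature before stimulation by acetylcholine added at 50nM. Intracellular calcium was read kinetically on FDSS for 3 min.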
Muscarinic acetylcholine receptor M1 (Homo sapiens), sequence (P11229 whole entry, looked up): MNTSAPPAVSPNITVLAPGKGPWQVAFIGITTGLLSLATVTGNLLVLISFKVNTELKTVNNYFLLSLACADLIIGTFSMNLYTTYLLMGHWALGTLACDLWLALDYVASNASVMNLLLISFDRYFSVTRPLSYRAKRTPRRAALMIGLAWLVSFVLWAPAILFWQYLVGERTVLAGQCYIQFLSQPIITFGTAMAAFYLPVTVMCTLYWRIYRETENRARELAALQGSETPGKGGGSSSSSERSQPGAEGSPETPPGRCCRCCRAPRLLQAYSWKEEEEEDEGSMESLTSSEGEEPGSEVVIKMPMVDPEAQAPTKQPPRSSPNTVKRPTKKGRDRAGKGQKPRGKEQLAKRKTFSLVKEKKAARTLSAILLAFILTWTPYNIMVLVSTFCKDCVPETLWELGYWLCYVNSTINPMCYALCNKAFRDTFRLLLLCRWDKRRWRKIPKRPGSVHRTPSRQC

Gonadotropin-releasing hormone receptor (Homo sapiens), sequence (P30968 whole entry, looked up): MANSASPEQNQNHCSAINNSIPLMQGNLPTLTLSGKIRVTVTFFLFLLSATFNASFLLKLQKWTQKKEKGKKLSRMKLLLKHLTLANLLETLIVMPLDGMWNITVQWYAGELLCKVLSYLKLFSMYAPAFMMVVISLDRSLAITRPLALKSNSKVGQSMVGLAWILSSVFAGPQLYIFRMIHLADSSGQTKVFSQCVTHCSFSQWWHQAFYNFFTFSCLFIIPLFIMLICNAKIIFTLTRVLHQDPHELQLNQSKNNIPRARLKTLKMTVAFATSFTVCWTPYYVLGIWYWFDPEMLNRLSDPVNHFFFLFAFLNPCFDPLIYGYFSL
Beta-2 adrenergic receptor (Homo sapiens), sequence (P07550 whole entry, looked up): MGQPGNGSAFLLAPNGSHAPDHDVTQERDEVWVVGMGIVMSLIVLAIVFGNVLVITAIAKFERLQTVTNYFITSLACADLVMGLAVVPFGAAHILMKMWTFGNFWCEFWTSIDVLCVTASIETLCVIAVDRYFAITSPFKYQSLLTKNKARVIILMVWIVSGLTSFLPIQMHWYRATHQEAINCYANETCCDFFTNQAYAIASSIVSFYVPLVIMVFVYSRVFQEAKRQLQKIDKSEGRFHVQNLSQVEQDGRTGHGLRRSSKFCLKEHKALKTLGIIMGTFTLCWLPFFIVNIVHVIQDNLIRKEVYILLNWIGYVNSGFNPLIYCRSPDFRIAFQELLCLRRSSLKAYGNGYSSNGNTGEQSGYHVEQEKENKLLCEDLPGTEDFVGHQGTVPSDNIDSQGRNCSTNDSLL
KiSS-1 receptor (Homo sapiens), sequence (Q969F8 whole entry, looked up): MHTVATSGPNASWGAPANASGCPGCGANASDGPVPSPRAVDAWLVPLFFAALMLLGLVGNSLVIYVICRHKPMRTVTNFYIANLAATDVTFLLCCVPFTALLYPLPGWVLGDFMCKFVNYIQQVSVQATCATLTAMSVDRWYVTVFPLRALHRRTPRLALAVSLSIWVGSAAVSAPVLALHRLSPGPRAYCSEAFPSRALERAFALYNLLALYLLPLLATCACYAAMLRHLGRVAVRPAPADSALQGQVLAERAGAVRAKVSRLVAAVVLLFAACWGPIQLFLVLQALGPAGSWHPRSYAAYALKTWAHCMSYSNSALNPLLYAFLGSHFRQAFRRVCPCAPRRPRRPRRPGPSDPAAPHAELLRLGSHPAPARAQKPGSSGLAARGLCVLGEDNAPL
5-hydroxytryptamine receptor 2A (Homo sapiens), sequence (P28223 whole entry, looked up): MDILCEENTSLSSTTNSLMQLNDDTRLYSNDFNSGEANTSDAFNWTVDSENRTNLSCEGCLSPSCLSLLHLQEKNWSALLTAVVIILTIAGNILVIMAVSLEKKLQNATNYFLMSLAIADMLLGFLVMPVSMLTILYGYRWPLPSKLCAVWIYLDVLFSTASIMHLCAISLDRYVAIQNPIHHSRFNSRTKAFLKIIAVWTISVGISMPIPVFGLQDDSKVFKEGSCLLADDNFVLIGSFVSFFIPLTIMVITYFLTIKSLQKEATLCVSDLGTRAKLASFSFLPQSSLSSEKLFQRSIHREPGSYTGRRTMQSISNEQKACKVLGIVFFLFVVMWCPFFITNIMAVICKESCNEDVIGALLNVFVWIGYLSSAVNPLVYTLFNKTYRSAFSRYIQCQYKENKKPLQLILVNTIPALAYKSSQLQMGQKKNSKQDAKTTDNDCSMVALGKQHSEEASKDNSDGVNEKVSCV
D(2) dopamine receptor (Homo sapiens), sequence (P14416 whole entry, looked up): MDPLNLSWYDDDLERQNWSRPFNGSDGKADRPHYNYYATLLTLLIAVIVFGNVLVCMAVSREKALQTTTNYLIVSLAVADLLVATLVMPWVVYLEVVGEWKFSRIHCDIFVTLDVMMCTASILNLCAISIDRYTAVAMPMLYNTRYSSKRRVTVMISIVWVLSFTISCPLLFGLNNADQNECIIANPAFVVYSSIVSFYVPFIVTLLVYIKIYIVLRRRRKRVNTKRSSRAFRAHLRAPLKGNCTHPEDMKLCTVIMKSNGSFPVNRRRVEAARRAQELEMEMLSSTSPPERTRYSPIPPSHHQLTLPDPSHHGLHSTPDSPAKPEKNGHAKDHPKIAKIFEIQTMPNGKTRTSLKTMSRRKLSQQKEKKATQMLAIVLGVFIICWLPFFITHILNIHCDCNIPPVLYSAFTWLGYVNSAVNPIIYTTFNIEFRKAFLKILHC

Consider `CCN(CC)CCOC(=O)C1(c2ccccc2)CCCC1`, for which the Potency entry in assay [1], in assay [2], in assay [3], in assay [6], in assay [7] and in assay [8] was “inactive” each time. Moreover, the Potency entry in assay [9], in assay [10], in assay [11], in assay [12], in [13] and in assay [14] was “inactive” throughout. Further, the Potency result in [15], in assay [16], in assay [17], in assay [18] and in assay [19] was “inactive” each time. For the same compound, the outcome in assay [4] and in [5] was inactive.
Regarding `CCCCOc1cc(C(=O)NCCN(CC)CC)c2ccccc2n1`, the Potency entry in assay [1], in [2], in assay [3], in [6], in assay [7] and in assay [8] was “inactive” in each case. The Potency result in assay [9], in assay [10], in [11], in [20], in assay [13] and in assay [14] was “inactive” in each case. For the same compound, the Potency entry in assay [15], in assay [17] and in assay [19] was “inactive” throughout. The result in assay [4] and in assay [5] was inactive.
On to `COc1cc(C(=O)OC(COCCC(C)C)CN2CCOCC2)cc(OC)c1OC` (stereo not given), for which the Potency result in [1], in assay [2], in assay [3], in assay [6], in assay [7] and in [8] was “inactive” in each case. The Potency result in assay [9], in assay [10], in assay [11], in [12], in assay [13] and in [18] was “inactive” throughout. Further, the Potency result in [19] is “inactive”. The outcome in [4] and in assay [5] was inactive.
Turning to `O=S(=O)(O)c1ccc(Cl)cc1`, the Potency result in assay [1], in [2], in [3], in assay [6], in [7] and in [8] was “inactive” each time. Moreover, the Potency result in assay [9], in assay [10], in assay [11], in [12], in assay [15] and in assay [16] was “inactive” in each case. The Potency entry in [17], in assay [18] and in [19] was “inactive” throughout. For the same compound, the result in assay [4] and in assay [5] was inactive.
Turning to `COC(=O)CCCCCCCCC(=O)OC`, the Potency entry in assay [1], in [2], in assay [3], in assay [6], in assay [7] and in assay [8] was “inactive” each time. The Potency entry in assay [9], in assay [10], in assay [11], in [12], in assay [20] and in assay [13] was “inactive” each time. In addition, the Potency result in assay [15], in assay [17] and in assay [19] was “inactive” in each case. The result in [4] and in assay [5] was inactive.
Turning to `NC(=O)NC(=O)Cc1ccccc1`, the Potency result in [1], in assay [2], in [3], in [6], in [7] and in assay [8] was “inactive” throughout. Moreover, the Potency result in [9], in [10], in assay [11], in assay [14], in [15] and in [16] was “inactive” in each case. Besides, the Potency result in assay [17], in assay [18] and in [19] was “inactive” in each case. Moreover, the outcome in assay [4] and in [5] was inactive.
Consider `Nc1nc2c(ncn2COC(CO)CO)c(=O)[nH]1`, for which the Potency entry in assay [1], in assay [2], in [3], in [6], in [7] and in assay [8] was “inactive” throughout. The Potency result in assay [9], in assay [10], in assay [11], in assay [14], in assay [15] and in assay [16] was “inactive” each time. In addition, the Potency entry in assay [17] and in assay [19] was “inactive” in each case. The outcome in assay [4] and in assay [5] was inactive. Also, the Potency in assay [18] was 1.14 µM (active).
As to `CCn1cc(C(=O)O)c(=O)c2cc(F)c(N3CCNCC3)cc21`, the Potency entry in assay [1], in assay [2], in [3], in assay [6], in [7] and in assay [8] was “inactive” in each case. For the same compound, the Potency result in assay [9], in [10], in assay [11], in assay [14], in assay [15] and in [16] was “inactive” throughout. Also, the Potency result in assay [18] and in assay [19] was “inactive” throughout. Moreover, the outcome in [4] and in assay [5] was inactive.

Values taken from PubChem BioAssay (Tox21).
